The structures appear in SMILES notation. About 3,700 (1%) of roughly 360,000 compounds were called active. Another 2% or so got no clear call; they are omitted.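 How the source made its calls: active means normalized GFP-positive differentiation at or above the plate's own cutoff, the solvent-only control mean plus 3 SD; inconclusive means no clear call, values can overlap the other calls; inactive means the rest.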 Many of the other results were omitted from the sample, so actives are more common in it than they were.

This assay in a line: induction of myeloid progenitor differentiation, primary screen, cell-based, flow cytometry, MLPCN library (AID 624256).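 On GFP+ MAC1+ double positive: cells exposed to compound for four days before flow analysis.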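 On normalized GFP-positive differentiation: cells exposed to compound for four days before flow analysis; 0% = DMSO wells and 100% = fulvestrant positive control at 5 µM.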 The settings on record: ER-HoxA9 myeloid progenitors, lysozyme-GFP differentiation, at 10 µM; GFP+ MAC1+ double positive: measured here: differentiation confirmed by MAC1 staining, stronger effect = higher value; normalized GFP-positive differentiation: stronger effect = higher value. For orientation: In flow cytometry, cells or beads pass a laser one at a time.
`COC(=O)Cc1ccc(NC(=S)NCc2ccco2)cc1`: the GFP+ MAC1+ double positive is 0.6% and the outcome was inactive.
On the same counts, the results for `COc1cccc(OC)c1C(=O)NC(=S)NCc1ccco1` are 0.3% and “inactive”.
For `COc1ccc(NC(=O)[C@H](NC(=O)[C@@H]2Cc3ccccc3CN2)c2ccccc2)cc1` the same measures were 3.2% and “inactive”.
Turning to `CN(C(=O)c1cccc([N+](=O)[O-])c1)c1ccccc1C(=O)NCc1ccccc1`, the GFP+ MAC1+ double positive was determined as 2.5% and the normalized GFP-positive differentiation is 45.3% (active).
For the compound `CCOc1ccc(C(=O)Nc2ccc(S(=O)(=O)NCC3CCCO3)cc2)cc1OCC` (centres undefined), the GFP+ MAC1+ double positive amounted to 2.1% and the normalized GFP-positive differentiation was 18.3% (active).
For `O=C1Nc2cc(C(=O)N3CCN(c4ccc(F)cc4)CC3)ccc2NC1CSCc1cccc(F)c1` (centres undefined), the GFP+ MAC1+ double positive was 10.1% and the normalized GFP-positive differentiation is 56.9% (active).
`CC(C)(C)OC(=O)CNC(=O)c1[nH]cnc1C(=O)N[C@@H](Cc1ccccc1)C(=O)OCc1ccccc1`: the GFP+ MAC1+ double positive is 10% and the normalized GFP-positive differentiation is 21.4% (active).
For `Cc1ccc(Cl)c(OCC(=O)N2CCc3ccccc3C2)c1`, the GFP+ MAC1+ double positive was 0.3% and the compound was classed as inactive.
Turning to `COC(=O)C[n+]1cccc2ccccc21`, the GFP+ MAC1+ double positive is 1% and the normalized GFP-positive differentiation was 236% (active).
Consider `COC(=O)[C@]12CCCCC=C1N(CCC1=CCCCC1)C(=O)[C@H](CC(=O)NCC1CCCCC1)C2`, for which the GFP+ MAC1+ double positive turned out to be 1.7% and the compound was classed as inactive.
Regarding `Cc1ccc(S(=O)(=O)N2CC3C(=O)C[C@@H](c4ccccc4Cl)N(S(=O)(=O)c4ccc(C)cc4)C3CC2c2ccccc2)cc1` (some centres undefined), the GFP+ MAC1+ double positive worked out at 1.9% and the outcome was inactive.
As to `CC(C)c1nc2ccc(C(=O)O)cc2[nH]1`, the GFP+ MAC1+ double positive was determined as 15% and the normalized GFP-positive differentiation is 15.9% (active).
For the compound `C[C@@H]1CC2=C(C(=O)OC(C)(C)O2)[C@@H](C2CC2)O1`, the GFP+ MAC1+ double positive was found to be 0.7% and the call was inactive.
With `Cc1ccc(S(=O)(=O)C(C#N)c2nc3ccccc3nc2N2CCCC2)cc1C` (centres undefined), the GFP+ MAC1+ double positive came out at 1.7% and the normalized GFP-positive differentiation was 59% (active).
As to `O=S1(=O)CC(N2CCN(Cc3ccccc3F)CC2)CN1Cc1cn(Cc2cccc(C(F)(F)F)c2)nn1` (centres undefined), the GFP+ MAC1+ double positive is 1% and the call was inactive.
For `Cc1ccc(CSCC(=O)N(C)CC(=O)Nc2cccc(F)c2)cc1` the same measures were 1.2% and “inactive”.
On the same counts, the results for `O=c1c2c(-c3ccccc3)ccnc2[nH]n1-c1ccccc1` are 0.5% and “inactive”.
For `CC(C)c1cc(Cn2c3ccccc3c(=O)n2C(C)Cn2cc(C3CC3)nn2)on1` (centres undefined) the same measures were 2.6% and “inactive”.
In the case of `COc1ccc(NC(=O)/C(C#N)=C\c2cc(OC)c(OCc3ccc(C(=O)O)cc3)cc2Br)cc1`, the GFP+ MAC1+ double positive worked out at 0.2% and the compound was called inactive.
Consider `CCc1noc(C)c1C(=O)OCC(=O)c1ccc(NC(=O)CC(C)C)cc1`, for which the GFP+ MAC1+ double positive was determined as 1.1% and the compound was classed as inactive.
For `O=C(Nc1cccc2cccnc12)c1ccc2sc([C@H]3C[C@H](O)[C@@H](CO)O3)nc2c1` the same measures were 0.8% and “inactive”.
For `c1nc(COc2nsnc2N2CCOCC2)cs1`, the GFP+ MAC1+ double positive stood at 7.1% and the normalized GFP-positive differentiation was 13.2% (active).
`CSCCC(NS(=O)(=O)c1ccc(C)cc1)C(=O)N1CCCC1` (centres undefined): the GFP+ MAC1+ double positive amounted to 1.3% and the compound was called inactive.
On to `CC1(C(=O)NS(=O)(=O)c2ccccc2Cl)CCN1C(=O)c1cccc(F)c1` (centres undefined), for which the GFP+ MAC1+ double positive is 0.8% and the call was inactive.
For `CCC(C(=O)OC)n1cnc2scc(-c3ccc(C)cc3)c2c1=O` (centres undefined) the same measures were 0.9% and “inactive”.
As for `CC(=O)C1=CCC(c2ccccc2)N(S(=O)(=O)c2ccc(C)cc2)C1` (centres undefined), the GFP+ MAC1+ double positive is 1.6% and the result was inactive.
For `Cc1ccc(C(=O)NNC(=O)c2ccncc2)cc1S(=O)(=O)N1CCCCC1` the same measures were 0.5% and “inactive”.
For `CC(C)C[C@@H]1Cc2[nH][nH]c(=O)c2[C@H](CCc2ccccc2)O1` the same measures were 0.9% and “inactive”.
On the same counts, the results for `Cc1ccc(S(=O)(=O)N2CCN(c3ccccc3)CC2)cc1C` are 0.5% and “inactive”.
Turning to `Cc1cc(C)cc(NC(=O)CCN2C(=O)c3ccccc3C2=O)c1`, the GFP+ MAC1+ double positive came to 0.5% and the compound was called inactive.
On the same counts, the results for `COc1ccc(-c2csc3ncnc(N4CCN(S(=O)(=O)c5ccccc5C#N)CC4)c23)cc1` are 1.7% and “inactive”.
On the same counts, the results for `Cc1c(C(=O)NCC2CC2)sc(=O)n1Cc1cccc(F)c1` are 4.3% and “inactive”.
`CC12CCC(=O)C=C1CCC1C2C(O)CC2(C)C1CCC2(O)C(O)CO` (centres undefined): the GFP+ MAC1+ double positive was found to be 1.1% and the outcome was inactive.
On the same counts, the results for `Cc1cc(C)nc(SCc2nnc(SCC(=O)OC3CCCCC3)o2)n1` are 1.3% and “inactive”.
On to `CC(=O)C[C@@H]1OC[C@H](C)N1S(=O)(=O)c1ccc(C)cc1`, for which the GFP+ MAC1+ double positive came out at 3% and the compound was called inactive.
On the same counts, the results for `CN(CCO)C(=O)c1nc[nH]c1C(=O)N(C)Cc1ccccc1` are 0.2% and “inactive”.
For `CC(=O)C[C@@H]1OC[C@H](CO)N1S(=O)(=O)c1ccc(C)cc1`, the GFP+ MAC1+ double positive is 2.1% and the compound was classed as inactive.
In the case of `O=C(Nc1cccc(Cc2ccccc2)c1)Nc1ccc2nc([C@@H]3O[C@H](CO)[C@@H](O)[C@H](O)[C@H]3O)[nH]c2c1`, the GFP+ MAC1+ double positive is 2.9% and the call was inactive.
For `O=C(Nc1cccc(F)c1)c1cc(-c2ccco2)nc2ccccc12` the same measures were 0.5% and “inactive”.
In the case of `COC(=O)[C@]12CCCCC=C1N(Cc1ccccc1)C(=O)[C@H](CC(=O)NCc1ccc(C)o1)C2`, the GFP+ MAC1+ double positive came to 1.2% and the compound was called inactive.
For the compound `O=C(C(=O)N1CCC(c2ccccc2)CC1)c1ccccc1`, the GFP+ MAC1+ double positive came to 2.1% and the outcome was inactive.
As for `Cc1ccc(S(=O)(=O)NC(=O)COc2ccccc2C)cc1`, the GFP+ MAC1+ double positive turned out to be 0.4% and the result was inactive.
On the same counts, the results for `COc1ccccc1N(CC(=O)Nc1ccccc1C(=O)N1CCCC1)S(C)(=O)=O` are 0.3% and “inactive”.
For `NC(c1csc(NC(=O)Nc2cccc(C(F)(F)F)c2)n1)C1CCCCC1` (centres undefined) the same measures were 1.4% and “inactive”.
For `Oc1ccccc1C1=NN(c2ccccc2)C(c2ccccc2)C1` (centres undefined) the same measures were 0.2% and “inactive”.
Turning to `O=C(Nc1ccc(F)cc1)C(CCc1ccccc1)N1CCN(CC(=O)N2CCCC2)CC1` (centres undefined), the GFP+ MAC1+ double positive stood at 1.3% and the call was inactive.
For `COC(=O)C[C@@H]1C=C[C@@H](NC(=O)c2cccnc2)[C@@H](CO)O1` the same measures were 1.2% and “inactive”.
For `CCOC(=O)[C@]12CCCC=C1N(CCC1=CCCCC1)C(=O)[C@H](CC(=O)N1CCSCC1)C2` the same measures were 4.4% and “inactive”.
As to `Cn1c(CCC(=O)OCC(=O)NCc2ccccc2Cl)nc(=O)c2ccccc21`, the GFP+ MAC1+ double positive came to 34.4% and the normalized GFP-positive differentiation is 369% (active).
For the compound `Cc1cccc(-n2c(SCC(=O)Nc3cccc(S(=O)(=O)NC4=NCCCCC4)c3)nc3ccccc3c2=O)c1C`, the GFP+ MAC1+ double positive came to 2.9% and the normalized GFP-positive differentiation was 30% (active).
For `Cc1cccc(CNC(=O)c2sc(=O)n(Cc3ccccc3C)c2C)c1`, the GFP+ MAC1+ double positive worked out at 4.1% and the result was inactive.
For `CCc1nc2c(OCC(N)=O)cccn2c1N(C)C(=O)c1ccc(OC)cc1` the same measures were 1.1% and “inactive”.

Source of the values: PubChem BioAssay AID624256 (NMMLSC, 2012).
